From publication PMC4336329 (PLoS ONE, 2015)
The campaign covered roughly 310,000 compounds. About 14,000 (4.5%) showed an effect of 50% or more. The effect is printed as a negative number. The entries come from a sample that favours strong results as a whole.

target: human ether-à-go-go-related gene (hERG) potassium channel (human, UniProt Q12809); test: primary screen, population patch clamp on CHO cells stably expressing hERG; higher = less effect of the substance
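Further: peak tail current of the secondary pulse compared with the same well before compound.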

Chain of human ether-à-go-go-related gene (hERG) potassium channel (Q12809 whole entry, looked up): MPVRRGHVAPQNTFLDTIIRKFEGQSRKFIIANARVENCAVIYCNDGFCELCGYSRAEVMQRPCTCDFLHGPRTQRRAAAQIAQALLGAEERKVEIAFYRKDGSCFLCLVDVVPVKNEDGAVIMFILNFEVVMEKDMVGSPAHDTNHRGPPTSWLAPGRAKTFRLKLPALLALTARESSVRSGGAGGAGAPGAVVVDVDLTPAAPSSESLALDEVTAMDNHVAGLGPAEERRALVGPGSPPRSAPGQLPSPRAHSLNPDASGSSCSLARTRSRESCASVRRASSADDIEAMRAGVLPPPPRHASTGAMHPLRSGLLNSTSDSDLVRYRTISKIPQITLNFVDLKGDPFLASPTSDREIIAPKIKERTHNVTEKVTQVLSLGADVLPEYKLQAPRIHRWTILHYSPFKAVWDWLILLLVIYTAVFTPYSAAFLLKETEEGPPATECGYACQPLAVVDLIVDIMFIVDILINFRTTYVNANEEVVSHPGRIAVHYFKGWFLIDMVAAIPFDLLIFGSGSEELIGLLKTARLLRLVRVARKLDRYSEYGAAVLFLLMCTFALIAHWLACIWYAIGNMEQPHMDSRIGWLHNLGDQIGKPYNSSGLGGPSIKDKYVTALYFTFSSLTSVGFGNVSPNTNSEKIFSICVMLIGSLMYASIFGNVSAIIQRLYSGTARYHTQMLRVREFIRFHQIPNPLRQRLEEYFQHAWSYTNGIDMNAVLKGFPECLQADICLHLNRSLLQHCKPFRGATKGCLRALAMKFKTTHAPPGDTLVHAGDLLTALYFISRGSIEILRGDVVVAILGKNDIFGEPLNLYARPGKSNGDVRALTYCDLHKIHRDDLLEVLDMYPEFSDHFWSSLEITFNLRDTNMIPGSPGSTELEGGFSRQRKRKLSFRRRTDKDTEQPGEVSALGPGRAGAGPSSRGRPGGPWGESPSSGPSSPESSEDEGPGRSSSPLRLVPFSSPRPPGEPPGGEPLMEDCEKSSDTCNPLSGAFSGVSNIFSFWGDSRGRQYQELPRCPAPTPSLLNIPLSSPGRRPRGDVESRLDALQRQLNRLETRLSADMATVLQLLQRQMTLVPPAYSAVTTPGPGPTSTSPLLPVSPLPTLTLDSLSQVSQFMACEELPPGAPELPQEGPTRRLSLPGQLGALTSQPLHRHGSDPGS

Row | SMILES | hERG current change (%, negative = inhibition) at 10uM [%]
1 | C=CCn1c(SCC(=O)N(C)C2CCS(=O)(=O)C2)nc2ccccc2c1=O (stereo not drawn) | -50
2 | CCOCCCNC(=O)C(NC(=O)c1ccc(NC(C)=O)cc1)c1ccc(C)cc1 (stereo not drawn) | -20.5
3 | CC(=O)N1CCN(c2ccccc2NC(=O)c2ccc(-c3cccc([N+](=O)[O-])c3)o2)CC1 | -75.4
4 | CN(C1CCCCC1)S(=O)(=O)c1ccc2c(c1)c(=O)c(C(=O)NCCN1CCCC1)cn2C | -27.7
5 | COc1ccccc1/C=N/NC(=O)C1=NNC(c2ccccc2)(c2ccccc2)C1 | 2.43
6 | CCOc1cc(-c2nccc3cc(OC)c(OC)cc23)cc(OCC)c1OCC | -46.8
7 | Cc1ccc(C)c2[nH]c(=O)c(CN(CCCN(C)C)C(=O)NCc3ccccc3)cc12 | -52.2
8 | O=C(NCc1ccccc1)C1=C[C@@H](c2ccccc2)C[C@@H](OCc2ccc(CO)cc2)O1 | -14.4
9 | N#CCCN1CCN(S(=O)(=O)c2ccc(S(=O)(=O)NC3CCCC3)cc2)CC1 | -9.4
10 | C=CCn1c(O)c(C(CC)=Nc2ccc3c(c2)CCC3)c(=O)[nH]c1=O | 1.65
11 | COc1ccc(-c2c[n+](CC(=O)c3cccs3)c3n2CCC3)cc1.[Br-] | 10.4
12 | Cc1noc(C)c1S(=O)(=O)N1CCCN(C(=O)/C=C/c2ccccc2F)CC1 | -70.9
13 | Cc1cc(N2CCN(C)CC2)nc2ccc(NC(=S)N3CCCCCC3)cc12 | -67.2
14 | Cc1cccc(N2CCN(C(=O)c3ccc4c(c3)CCN4S(C)(=O)=O)CC2)c1C | -14.8
15 | O=C(CSc1nnc2c(Cl)cc(C(F)(F)F)cn12)NCc1ccc(F)cc1 | -4.27
16 | COC(=O)c1cc(CSc2ncnc3sccc23)oc1C | 16.6
17 | CC(C)=CCOc1c2occc2cc2ccc(=O)oc12 | -17.9
18 | COc1ccc2cc(CN(CCCN3CCOCC3)Cc3nnnn3C3CCCC3)c(=O)[nH]c2c1 | -59.7
19 | Cc1ccc(NC(=O)COC(=O)C2CCN(c3ccc(C(F)(F)F)cn3)CC2)cc1 | -1.26
20 | CCN(CC(=O)Nc1c(F)cccc1F)C(=O)CSc1ccc(F)cc1 | -14.3
21 | Br.Cc1ccc(C(=O)Cn2c(=N)n(N)c3ccccc32)cc1 | -14.7
22 | Cn1cnnc1Sc1cc(N2CCN(S(=O)(=O)c3ccccc3)CC2)ccc1[N+](=O)[O-] | -60.5

Row | SMILES | hERG current change (%, negative = inhibition) at 10uM [%]
23 | O=C(Nc1ccccc1N1CCCC1)C1CC(=O)N(Cc2ccccc2)C1 (stereo not drawn) | -44.4
24 | Cn1c(SCC#N)nnc1-c1ccc2c(c1)OCO2 | 16.9
25 | Cc1ccc(C(=O)NCC(=O)OCC(=O)c2ccc3c(c2)NC(=O)CO3)cc1 | -60.6
26 | CCOc1ccccc1C(=O)NC1CC2CCCC(C1)N2Cc1ccccc1 (stereo not drawn) | -54.5
27 | CC(CC(=O)Nc1ccc(S(=O)(=O)N2CCOCC2)cc1)c1ccccc1 (stereo not drawn) | -4.25
28 | CCOc1ccc(OCCC(=O)OC(C)C(=O)Nc2ccc(C(C)=O)cc2)cc1 (stereo not drawn) | 8.72
29 | O=c1oc2ccccc2c(Nc2ccccc2)c1CN1CCCCC1 | -57.1
30 | Cc1cccc(N(CC(=O)N2CCOCC2)S(C)(=O)=O)c1 | 6.69
31 | CCOCCCNC(=O)CN1C(=O)/C(=C/c2ccccc2C)Sc2ccccc21 | -8.45
32 | Cc1cc(C)c2nc(N(CCN(C)C)C(=O)c3ccc(S(=O)(=O)N(C)CC4CCCO4)cc3)sc2c1.Cl (stereo not drawn) | -43.6
33 | Cc1ccc(S(=O)(=O)N(C)CCCC(=O)NC(C)(C)C)cc1 | 13.3
34 | CNC(=O)COC(=O)c1cccc(S(=O)(=O)N2CCN(c3ccc(F)cc3)CC2)c1 | -0.232
35 | Cc1csc2ncnc(N3CCN(C(=O)Nc4ccc(OC(F)(F)F)cc4)CC3)c12 | -68
36 | CC1(c2ccccc2)NC(=O)N(CC(=O)Nc2ccccc2C(=O)N2CCCCC2)C1=O (stereo not drawn) | 19.7
37 | Cc1ccc(-c2nnc(SCC#CCOC(=O)c3ccco3)o2)cc1 | -6.36
38 | COc1cccc(O)c1CN1CCC(C(=O)Nc2ccc(Oc3cccnc3)cc2)CC1 | -47.4
39 | Cc1ccc(S(=O)(=O)N2CCCCC2)cc1C(=O)N1CCN(CCO)CC1 | 3.41
40 | Cc1ccc(Cl)cc1NC(=O)CN1CCN(S(=O)(=O)N2CCOCC2)CC1 | -64.3
41 | COc1ccc(CN2CCN(CCc3ccccc3)C(CCO)C2)cc1Cn1cncn1 (stereo not drawn) | -35.8
42 | O=[N+]([O-])c1cccc(N/N=C/c2cccc(O)c2O)c1 | 16.7
43 | CCCCn1nc(NC(=O)CCC)c2cc3cc(OC)ccc3nc21 | -3.42
44 | COc1cccc(-c2sc3ccc(OC)cc3c2C#CCC(C)O)c1 (stereo not drawn) | 25.8

Row | SMILES | hERG current change (%, negative = inhibition) at 10uM [%]
45 | COc1cccc(CN2CCN(C(=O)c3cccc4ccccc34)CC2)c1.O=C(O)C(=O)O | -12
46 | COc1ccc(CC(=O)OC2CCCN(C)C2)cc1.Cl (stereo not drawn) | 19.3
47 | COc1ccc(OCC(=O)N2CCCC(CO)(CCOc3ccccc3)C2)cc1 (stereo not drawn) | -46.8
48 | N#Cc1nc(Cc2ccccc2)oc1N1CCC(Cc2ccccc2)CC1 | 24.5
49 | OC1CCN(Cc2ccc(OCc3ccccc3)cc2)CC1 | -5.07
50 | N#Cc1ccccc1NC(=O)CN1CCN(c2ccccn2)CC1 | -29.8
51 | O=C(NCc1ccco1)c1cc2nc(-c3cccs3)cc(C(F)(F)F)n2n1 | -17.6
52 | CCOC(=O)C1=C(C)OC(N)=C(C#N)C1c1cc2ccccc2nc1N1CCCCC1 (stereo not drawn) | 6.3
53 | CC(C)C(NS(=O)(=O)c1ccc2c(c1)OCCO2)C(=O)NCCc1ccccn1 (stereo not drawn) | 6.06
54 | COC(=O)Nc1ccc(S(=O)(=O)N2CCC(Cc3ccccc3)CC2)cc1 | 1.4
55 | COc1cc(-c2cc(-c3ccc(O)cc3)nc(N)c2C#N)ccc1O | 18.5
56 | CCn1ncc(S(=O)(=O)N2CCN(c3cccc(OC)c3)CC2)c1C | 5.68
57 | COc1ccc(/C=N/NC(=O)CNC(=O)C2COc3ccccc3O2)cc1OC (stereo not drawn) | -15.7
58 | CC[n+]1c(S(=O)(=O)[O-])ccc2ccc(C)cc21 | 6.26
59 | COc1ccc(-c2cc(COc3ccccc3)on2)cc1 | 36.1
60 | COc1ccc(C2c3ccc(O)cc3Oc3ncn(Cc4ccco4)c(=N)c32)cc1 (stereo not drawn) | -71.9
61 | CCCn1c(=N)c(S(=O)(=O)c2ccccc2)cc2c(=O)n3cccc(C)c3nc21 | 0.577
62 | CCN(CC(=O)Nc1c(F)cccc1F)C(=O)c1ccc(C2SCCS2)cc1 | 0.0972
63 | CCOC(=O)c1cc2c(=O)n3ccccc3nc2n(CCCOC)c1=NC(=O)C(C)(C)C | -7.42
64 | COc1cc(NC(=O)c2ccc(-c3ccc(Br)cc3)o2)ccc1NC(=O)C(C)C | -26.1
65 | COC(=O)c1sccc1NC(=O)CC1C(=O)NCCN1C(=O)c1ccc(N(C)C)cc1 (stereo not drawn) | 7.57
66 | Cc1ccc(C(=O)Nc2ccccc2N2CCOCC2)cc1S(=O)(=O)N1CCOCC1 | -55.3

Row | SMILES | hERG current change (%, negative = inhibition) at 10uM [%]
67 | O=C1C(=O)N(CC2CCCO2)C(c2ccco2)/C1=C(/O)c1ccc(F)cc1 (stereo not drawn) | -13.4
68 | CCOC(=O)c1c(C)n(C)c2cc(Br)c(O)c(O)c12 | 8.12
69 | CC(C)CCn1cnc2c(cnn2-c2ccc(F)cc2)c1=O | -3.95
70 | Cn1c(SCc2cccc([N+](=O)[O-])c2)nc2c(c1=O)SCC2 | -36.6
71 | COCc1cc(OC(=O)N(C)C)nc2c1c(C)nn2C | -9.48
72 | CC(C)CCNC(=O)c1ccc2c(Cl)c3c(nc2c1)CCC3 | 21.4
73 | Cn1c(NCc2cccs2)nc2ccccc21 | -11.1
74 | Cc1nc2c3ccccc3nc(SCC(=O)c3ccc(Cl)cc3)n2n1 | 2.48
75 | CCCCCC(=O)N/N=C/c1ccc([N+](=O)[O-])o1 | -26.2
76 | Cc1ccc2cc(CN(CCN3CCCC3)C(=O)Nc3ccc(F)cc3)c(=O)[nH]c2c1C | -70.7
77 | CCCNS(=O)(=O)c1cccc2cccnc12 | -6.32
78 | O=C(c1ccccc1Br)N1CCC(c2nc3ccccc3s2)CC1 | -35.1
79 | CCc1cccc(C)c1NC(=O)COC(=O)c1ccc2c(c1)S(=O)(=O)c1ccccc1C2=O | -0.0165
80 | Cc1ccc(OCCCCN2CCCC(C)C2)c([N+](=O)[O-])c1.O=C(O)C(=O)O (stereo not drawn) | -69
81 | Cc1csc(NC(=O)c2ccccc2C(=O)O)n1 | -0.365
82 | CC(=O)c1ccc(N2CCN(C(=O)COc3ccccc3F)CC2)c(F)c1 | -39.7
83 | CC(C)NC(=O)[C@@H]1CSC2c3ccccc3C(=O)N21 (stereo partly drawn) | 12.7
84 | Cc1cc(C(=O)Nc2ccccc2C)c2ccccc2n1 | 14.1
85 | CCCn1nc(C(=O)OCC(=O)Nc2cccc(OC)c2)c2ccccc2c1=O | 3.96
86 | Cc1ccsc1C(=O)C1CCCN(Cc2cnc(N)nc2)C1 (stereo not drawn) | -4.85
87 | C=CCn1c(=N)c(C(=O)NCCCOC)cc2c(=O)n3ccccc3nc21 | -60.1
